Screening results: PubChem BioAssay, several laboratories
Rows were chosen to be rich in hits. Some 1.5% of all compounds tested hit in one or more screens of this group.
cardiac RTF act: cardiac RTF calcium sensitization; IANBD-labeled TnC RTF fluorescence at EC20 calcium; 0% EC20 calcium, 100% full calcium; P19429+P45379; activation, % at 7.2 µM; AID 493008; actives 0.24% (n = 340,000);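 active = activation above the mean over all tested compounds plus 3 SD, cut at about 30% in these data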;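 note: rise in fluorescence read as greater calcium sensitivity of cardiac thin filaments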
CRFR2-BP ag: agonists of human CRF-binding protein/CRF-R2 receptor complex; HEK293 CRF-R2/CRF-BP, calcium dye fluorescence (FLIPR); percent of saturating CRF peptide response; AID 588473; activation, % at 13.2 µM; actives 0.46% (n = 350,000);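 active = activation of at least 50%, plus an integration ratio under a set limit after plate pattern correction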;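 note: plate controls were neutral control wells without compound for no effect and CRF at EC100 for full effect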
RTF Ca sens inh: cardiac RTF calcium desensitization. AID 493244. inhibition, % at 7.15 µM. actives 0.12% (n = 340,000). IANBD-labeled cardiac RTF, Ca2+ fluorescence;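 active = inhibition above the mean inhibition of all tested compounds plus 3 SD, cut at about 17% in these data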;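 note: assay run at fixed EC70 calcium of 1.6 mM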
CRFBP-R2 block: CRF-BP/CRF-R2 complex antagonism | HEK293 CRF-R2/CRF-BP, CRF-induced calcium fluorescence | inhibition, % at 11.8 µM | actives 0.59% (n = 350,000);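 active = inhibition of the ligand-induced calcium signal above about 50% at the single tested concentration, limit read from the data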
IDE cell activ: IDE (human) activation, cell-based; actives 0.073% (n = 340,000); P14735; activation, % at 5.96 µM; HEK cells, FAbeta-B cleavage, fluorescence polarization; 0% vehicle, 100% cell-free pure enzyme wells;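 active = activation above the mean of all tested compounds plus 3 SD, set per screening campaign, cut at about 17% in these data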
Target sequence (P14735 whole entry, looked up): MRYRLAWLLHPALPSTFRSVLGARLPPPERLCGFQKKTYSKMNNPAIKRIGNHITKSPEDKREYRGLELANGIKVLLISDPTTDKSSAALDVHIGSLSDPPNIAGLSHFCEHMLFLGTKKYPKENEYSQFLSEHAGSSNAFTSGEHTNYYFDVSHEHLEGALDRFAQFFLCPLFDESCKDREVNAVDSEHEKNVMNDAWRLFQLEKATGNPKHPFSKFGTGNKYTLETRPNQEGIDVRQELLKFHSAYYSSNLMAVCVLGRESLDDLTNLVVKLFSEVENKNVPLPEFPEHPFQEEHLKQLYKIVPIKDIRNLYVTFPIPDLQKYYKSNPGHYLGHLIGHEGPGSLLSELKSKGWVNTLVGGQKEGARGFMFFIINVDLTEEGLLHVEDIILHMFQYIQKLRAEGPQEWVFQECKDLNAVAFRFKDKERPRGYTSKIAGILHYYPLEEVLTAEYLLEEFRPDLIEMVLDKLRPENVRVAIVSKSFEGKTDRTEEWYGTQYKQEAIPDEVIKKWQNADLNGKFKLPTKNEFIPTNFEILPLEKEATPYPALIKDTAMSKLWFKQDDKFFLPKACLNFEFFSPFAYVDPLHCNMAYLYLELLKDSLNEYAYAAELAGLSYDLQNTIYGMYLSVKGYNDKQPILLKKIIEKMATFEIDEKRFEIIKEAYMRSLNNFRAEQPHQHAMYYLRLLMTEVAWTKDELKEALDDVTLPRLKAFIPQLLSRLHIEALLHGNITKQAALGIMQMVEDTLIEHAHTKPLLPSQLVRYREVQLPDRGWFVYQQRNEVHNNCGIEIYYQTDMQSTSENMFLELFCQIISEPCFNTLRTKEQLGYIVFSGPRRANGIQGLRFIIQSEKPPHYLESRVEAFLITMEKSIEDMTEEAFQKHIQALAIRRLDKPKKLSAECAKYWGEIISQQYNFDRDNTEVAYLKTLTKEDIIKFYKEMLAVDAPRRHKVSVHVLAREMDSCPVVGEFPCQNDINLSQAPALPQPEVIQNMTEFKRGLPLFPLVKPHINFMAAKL
IDE cell inh: inhibitors of human insulin-degrading enzyme in cells. HEK cells, FAbetaB cleavage, fluorescence polarization. inhibition, % at 5.59 µM. actives 0.41% (n = 320,000). AID 434962;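 active = percent inhibition above the average of all tested compounds plus 3 SD, set per screening campaign, cut at about 16% in these data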;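 note: IDE supplied by intact live HEK cells; FP after avidin binding of uncleaved biotin substrate so inhibition keeps polarization high; 0% = DMSO wells and 100% = 60 µM reference IDE inhibitor Ii1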
IDE inh confirm: confirmation of human insulin-degrading enzyme inhibitors in cells; inhibition, % at 5.59 µM; actives 51% (n = 1,200); shares compounds with IDE cell inh; AID 435028; HEK cells, FAbetaB cleavage, fluorescence polarization;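 active = mean inhibition across triplicate wells above the cutoff set by the earlier primary insulin-degrading enzyme screen, cut at about 16% in these data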;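 note: 0% = DMSO wells and 100% = 60 µM reference IDE inhibitor Ii1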
HEK293 tox: counter-screen for IDE inhibitors: cytotoxicity in HEK cells; AID 449730; inhibition, % at 5.59 µM; HEK293 cytotoxicity, ATP luminescence; actives 28% (n = 1,200); shares compounds with IDE cell inh; in the data active = inhibition above about 22%;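 note: 0% = vehicle wells and 100% = reference cytotoxic drug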
Active calls of the source: *; i = inactive; x = no result shown; + = active, no number.

SMILES	cardiac RTF act	CRFR2-BP ag	RTF Ca sens inh	CRFBP-R2 block	IDE cell activ	IDE cell inh	IDE inh confirm	HEK293 tox
CCN(C(=O)c1c([N+](=O)[O-])cnn1C)c1ccccc1	x	-1	x	15	x	x	x	x
O=C(Nc1ccc2nc(-c3cccs3)[nH]c2c1)c1cccs1	2	-1	-5	-13	-4	21*	10	22*
Cn1cc(C2=C(c3ccc(Cl)cc3Cl)C(=O)NC2=O)c2ccccc21	47*	144*	-50	-156	-56	33*	60*	-1
CC(C)Cc1cc(C(=O)Nc2cccnc2)no1	-2	2	-6	5	2	5	x	x
O=C(Nc1cc(C(F)(F)F)ccc1Cl)C(Sc1n[nH]c(=O)[nH]c1=O)c1ccccc1 (centres undefined)	-1	-1	-2	-21	1	3	x	x
COc1ccc(Cl)cc1NC(=O)CSc1nnc(CN2CCOCC2)n1-c1ccc(Cl)cc1	-3	11	0	-22	-10	18*	4	16
CC(=O)c1cccc(NC(=O)CCN2C(=O)C3C4CCC(C4)C3C2=O)c1 (centres undefined)	-1	-2	-3	16	6	1	x	x
O=C(Nn1c(O)c(C=C2N=c3ccccc3=N2)sc1=S)c1ccccc1Cl	-7	2	1	-39	-5	17*	10	8
COCCNC(=S)N1CCN(c2nc(-c3ccc(Cl)cc3)cs2)CC1	0	-1	0	29	-18	17*	11	15
C=CCn1c(SCC(=O)Nc2ccc(F)cc2F)nnc1-c1cnccn1	-5	-2	-3	12	4	3	x	x
CC(=O)Nc1cccc(C(=O)/C=C/c2ccc(N(C)C)cc2)c1	73*	196*	-81	-219	-174	56*	51*	14
Clc1ccc2[nH]c3c(N4CCC5(CC4)OCCO5)ncnc3c2c1	x	0	x	7	x	22*	10	60*
CC(=O)Nc1ccc(C2=NNC(=Nc3ccc(S(=O)(=O)N4CCOCC4)cc3)SC2)cc1	8	0	-6	10	-29	22*	9	15
C=CCn1c(SCC(=O)N2CCN(C(=O)c3ccco3)CC2)nc2sc(CC)cc2c1=O	-7	-1	-12	-10	-14	21*	10	8
COCCN(CCOC)C(=O)CSc1ccc(S(=O)(=O)N2CCN(C)CC2)cn1	2	2	-8	4	7	-3	x	x
COc1cccc2c1C(=O)C=C(C)C2=O	3	-2	1	16	-18	34*	72*	34*
CCOC1=C/C(=C/c2c(N)n3nc(CC(=O)N4CCCCC4)sc3nc2=O)C=CC1=O	2	57*	4	-68	-127	21*	26*	6
Cc1[nH]n(-c2ccccc2)c(=S)c1C=NCCCN=Cc1c(C)[nH]n(-c2ccccc2)c1=S	1	-1	-10	-1	-16	32*	4	123*
Cc1cc(C)n(CC(O)Cn2ccc3ccccc32)n1 (centres undefined)	-1	2	-13	9	2	8	x	x
O=C(Nc1ccc(N2CCN(c3ccc(C(F)(F)F)cn3)CC2)nc1)c1cccs1	-3	-1	1	5	-19	17*	7	31*
CCN(CC)C(=O)c1[nH]cnc1C(=O)N[C@H](C)c1ccccc1	0	-1	3	5	-5	6	x	x
CNC(=O)c1ccc(NC(=O)Cc2ccc(S(=O)(=O)N3CCOCC3)s2)cc1	-6	3	2	-3	6	8	x	x
CCN(CC(=O)Nc1ccccc1C(F)(F)F)C(=O)c1cc(-c2ccccc2)nn1-c1ccccc1	-5	1	1	18	3	-6	x	x
CC12CCC(C/C1=N\OC(=O)c1c(F)cccc1F)C2(C)C (centres undefined)	2	0	-7	95*	9	8	x	x
CC[n+]1ccc(/C=C2\Sc3ccccc3N2CCCS(=O)(=O)[O-])c2ccccc21	1	0	-16	16	3	17*	8	9
SMILES	cardiac RTF act	CRFR2-BP ag	RTF Ca sens inh	CRFBP-R2 block	IDE cell activ	IDE cell inh	IDE inh confirm	HEK293 tox
Cc1cccc(NC(=O)CN(CC2CCCO2)C(=O)c2ccc(S(C)(=O)=O)cc2)c1C (centres undefined)	-2	0	3	2	3	x	x	x
COc1cc(C2c3[nH]c4ccccc4c3CC3COC(=O)N32)cc(OC)c1O (centres undefined)	-2	2	5	16	2	x	x	x
Cc1ccc(N2CCN(C3=NC(=O)/C(=C\c4cn[nH]c4-c4ccccc4)S3)CC2)cc1	0	-1	-5	33	-16	31*	2	26*
CC(=Nc1ccccc1O)c1sc2ccccc2c1O	7	36	-10	-68	-89	84*	96*	10
COC(=O)C1=C(C)N(Cc2ccccc2)C(=NCC(C)C)N[C@H]1c1cccc(C(F)(F)F)c1	-2	7	-10	-5	16	6	x	x
C=CCNc1nc(N2CCOCC2)c(C#N)c2c1CN(C)CC2	6	0	-8	-7	-2	16*	3	12
Cc1noc(C)c1NC(=O)Nc1cccc2c1O[C@H](CN(C)C(=O)NC1CCCCC1)[C@@H](C)CN([C@H](C)CO)C2=O	11	0	-3	4	9	1	x	x
COc1ccc(CNc2ncnc3c2[nH]c2cc(OC)c(OC)cc23)cc1	-3	0	1	-3	1	2	x	x
COc1ccccc1NC(=O)C(Sc1ccccc1)c1ccccc1 (centres undefined)	-2	3	-5	33	1	6	x	x
CC1CCCCN1C(=O)COC(=O)c1cc([N+](=O)[O-])ccc1N1CCOCC1 (centres undefined)	0	0	1	-4	3	8	x	x
CCOC(=O)C1=C(c2ccccc2)N=c2s/c(=C\c3ccc(O)cc3)c(=O)n2C1c1cccs1 (centres undefined)	-5	20	-55	-34	-31	23*	115*	41*
Cc1ccc(NC(=O)CN2C(=O)NC(Cc3ccccc3)C2=O)cc1Cl (centres undefined)	0	-3	-9	-15	2	-3	x	x
N#C/C(=C\c1ccc(O)c(O)c1)C(=O)NCCCc1ccccc1	23	3	-21	-10	-37	29*	38*	14
CC1=CC(C)(C)Nc2ccc(OC(=O)CCN3C(=O)c4ccccc4C3=O)cc21	0	-1	-15	-7	-3	17*	38*	127*
CC(NC(=O)c1ccccc1)C(=O)N/N=C/c1ccco1 (centres undefined)	-3	1	-11	4	-3	4	x	x
COc1ccc(/C=C2/SC(=S)N(Cc3ccccc3)C2=O)cc1O	2	-1	7	-6	3	x	x	x
COc1ccccc1/C=C1/SC(=S)N(CCC(=O)Nc2cccnc2)C1=O	2	3	-7	-8	1	3	x	x
CC(=O)Nc1sc2c(c1-c1nc3ccccc3s1)CN(C(C)C)CC2	16	94*	-2	-49	-10	30*	5	95*
Cn1c(O)c(/C=N/NC(=O)c2cc3ccccc3cc2O)c2ccccc21	40*	117*	-41	-104	-12	8	x	x
